Test [1] deals with RAC-alpha serine/threonine-protein kinase (Homo sapiens) (UniProt P31749). The note with it: at 0.1 µM.
Test [2] has the same target. The settings on record: at 1 µM.
Test [3] deals with RAC-beta serine/threonine-protein kinase (Homo sapiens) (UniProt P31751). The settings on record: at 0.1 µM.
Test [4] has the same target. The settings on record: at 1 µM.
For test [5], the target named is RAC-gamma serine/threonine-protein kinase (Homo sapiens) (UniProt Q9Y243). The note with it: at 0.1 µM.
RAC-gamma serine/threonine-protein kinase (Homo sapiens), sequence (Q9Y243 whole entry): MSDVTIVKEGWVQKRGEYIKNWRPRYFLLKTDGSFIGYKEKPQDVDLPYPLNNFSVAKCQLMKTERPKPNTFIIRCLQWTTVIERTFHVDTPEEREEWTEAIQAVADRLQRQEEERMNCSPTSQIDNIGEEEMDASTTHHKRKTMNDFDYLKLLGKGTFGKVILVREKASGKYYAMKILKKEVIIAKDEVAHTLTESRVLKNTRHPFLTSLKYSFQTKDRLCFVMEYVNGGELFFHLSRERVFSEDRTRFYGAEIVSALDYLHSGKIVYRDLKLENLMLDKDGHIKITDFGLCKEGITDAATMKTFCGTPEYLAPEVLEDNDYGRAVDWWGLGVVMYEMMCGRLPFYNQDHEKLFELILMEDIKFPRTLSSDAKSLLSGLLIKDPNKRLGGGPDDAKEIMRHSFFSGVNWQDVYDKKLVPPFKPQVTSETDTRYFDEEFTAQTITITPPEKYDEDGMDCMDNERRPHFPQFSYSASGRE
The target is the same in test [6]. The settings on record: at 1 µM.
Test [7] concerns the target G protein-coupled receptor kinase 6 (Homo sapiens) (UniProt P43250). The settings on record: at 0.1 µM.
For test [8] the target is unchanged. The settings on record: at 1 µM.
In test [9] the target is T1, Rhodopsin kinase GRK7 (Homo sapiens) (UniProt Q8WTQ7).
T1 sequence (whole entry): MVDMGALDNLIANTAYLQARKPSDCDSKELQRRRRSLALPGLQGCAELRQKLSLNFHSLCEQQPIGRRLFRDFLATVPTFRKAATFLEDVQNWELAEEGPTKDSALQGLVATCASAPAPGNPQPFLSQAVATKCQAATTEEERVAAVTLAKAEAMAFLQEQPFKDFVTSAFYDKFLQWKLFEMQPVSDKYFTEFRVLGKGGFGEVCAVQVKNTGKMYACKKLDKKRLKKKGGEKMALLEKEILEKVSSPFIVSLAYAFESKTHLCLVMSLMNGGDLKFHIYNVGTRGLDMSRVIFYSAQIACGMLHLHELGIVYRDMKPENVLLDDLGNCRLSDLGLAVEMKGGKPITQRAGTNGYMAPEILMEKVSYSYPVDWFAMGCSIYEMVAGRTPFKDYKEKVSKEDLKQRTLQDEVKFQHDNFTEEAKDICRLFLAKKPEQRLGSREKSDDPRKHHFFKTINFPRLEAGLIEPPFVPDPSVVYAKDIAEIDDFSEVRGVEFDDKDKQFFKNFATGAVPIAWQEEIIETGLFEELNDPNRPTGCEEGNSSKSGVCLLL
The settings on record: at 0.1 µM.

Test [10] has as its target T1, Rhodopsin kinase GRK7 (Homo sapiens). The note with it: at 1 µM.
The target of test [11] is Serine/threonine-protein kinase MRCK alpha (Homo sapiens) (UniProt Q5VT25). The settings on record: at 0.1 µM.
Serine/threonine-protein kinase MRCK alpha (Homo sapiens), sequence (Q5VT25 whole entry): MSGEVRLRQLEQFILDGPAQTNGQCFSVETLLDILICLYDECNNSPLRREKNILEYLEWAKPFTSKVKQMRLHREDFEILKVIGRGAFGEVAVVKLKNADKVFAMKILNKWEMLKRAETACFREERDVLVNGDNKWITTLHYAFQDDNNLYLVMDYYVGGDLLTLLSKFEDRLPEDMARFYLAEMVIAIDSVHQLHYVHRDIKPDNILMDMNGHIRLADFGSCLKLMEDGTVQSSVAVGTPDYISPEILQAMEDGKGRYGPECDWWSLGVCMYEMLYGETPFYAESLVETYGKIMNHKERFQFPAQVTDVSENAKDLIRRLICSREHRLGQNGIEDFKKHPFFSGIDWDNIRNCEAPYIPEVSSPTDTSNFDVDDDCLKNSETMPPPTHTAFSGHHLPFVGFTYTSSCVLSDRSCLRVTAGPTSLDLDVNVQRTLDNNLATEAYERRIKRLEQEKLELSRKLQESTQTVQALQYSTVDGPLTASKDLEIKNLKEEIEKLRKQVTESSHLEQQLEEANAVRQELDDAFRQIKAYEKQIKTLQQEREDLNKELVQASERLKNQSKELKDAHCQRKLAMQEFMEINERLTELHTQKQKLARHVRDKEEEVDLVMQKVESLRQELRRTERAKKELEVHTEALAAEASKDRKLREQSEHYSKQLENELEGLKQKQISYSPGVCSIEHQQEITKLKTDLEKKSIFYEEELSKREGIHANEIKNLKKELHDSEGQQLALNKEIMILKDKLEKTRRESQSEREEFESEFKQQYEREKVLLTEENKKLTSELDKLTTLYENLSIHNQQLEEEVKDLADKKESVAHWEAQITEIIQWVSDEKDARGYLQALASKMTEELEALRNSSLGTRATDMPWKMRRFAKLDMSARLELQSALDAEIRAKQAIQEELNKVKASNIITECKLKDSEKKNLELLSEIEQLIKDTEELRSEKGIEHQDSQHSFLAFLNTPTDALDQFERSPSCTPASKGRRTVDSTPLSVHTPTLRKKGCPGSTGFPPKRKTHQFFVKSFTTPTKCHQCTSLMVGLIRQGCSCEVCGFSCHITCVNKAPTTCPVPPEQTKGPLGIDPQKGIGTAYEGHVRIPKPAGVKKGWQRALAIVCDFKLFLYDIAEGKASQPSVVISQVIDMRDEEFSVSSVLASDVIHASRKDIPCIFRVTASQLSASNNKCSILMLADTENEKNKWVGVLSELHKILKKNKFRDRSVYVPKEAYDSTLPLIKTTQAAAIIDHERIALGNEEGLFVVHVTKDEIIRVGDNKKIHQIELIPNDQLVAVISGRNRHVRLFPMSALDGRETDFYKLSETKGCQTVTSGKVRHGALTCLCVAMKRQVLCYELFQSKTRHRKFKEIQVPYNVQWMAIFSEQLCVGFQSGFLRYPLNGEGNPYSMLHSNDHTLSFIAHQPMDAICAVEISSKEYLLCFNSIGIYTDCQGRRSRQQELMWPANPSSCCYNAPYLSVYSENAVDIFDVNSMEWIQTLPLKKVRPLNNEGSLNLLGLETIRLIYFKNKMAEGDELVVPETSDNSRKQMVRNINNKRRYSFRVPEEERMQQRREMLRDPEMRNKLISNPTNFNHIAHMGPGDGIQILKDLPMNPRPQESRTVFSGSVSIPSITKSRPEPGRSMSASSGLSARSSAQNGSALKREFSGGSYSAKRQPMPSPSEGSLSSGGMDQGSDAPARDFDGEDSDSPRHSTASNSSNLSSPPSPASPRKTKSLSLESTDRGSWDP
Test [12] has the same target. The note with it: at 1 µM.
The target of test [13] is Serine/threonine-protein kinase MRCK beta (Homo sapiens) (UniProt Q9Y5S2). The settings on record: at 0.1 µM.
Test [14] has the same target. The settings on record: at 1 µM.
Test [15] has as its target Ribosomal protein S6 kinase alpha-5 (Homo sapiens) (UniProt O75582). The note with it: at 0.1 µM.
Test [16] has the same target. The note with it: at 1 µM.
For test [17], the target named is Ribosomal protein S6 kinase alpha-4 (Homo sapiens) (UniProt O75676). The note with it: at 0.1 µM.
Ribosomal protein S6 kinase alpha-4 (Homo sapiens), sequence (O75676 whole entry, looked up): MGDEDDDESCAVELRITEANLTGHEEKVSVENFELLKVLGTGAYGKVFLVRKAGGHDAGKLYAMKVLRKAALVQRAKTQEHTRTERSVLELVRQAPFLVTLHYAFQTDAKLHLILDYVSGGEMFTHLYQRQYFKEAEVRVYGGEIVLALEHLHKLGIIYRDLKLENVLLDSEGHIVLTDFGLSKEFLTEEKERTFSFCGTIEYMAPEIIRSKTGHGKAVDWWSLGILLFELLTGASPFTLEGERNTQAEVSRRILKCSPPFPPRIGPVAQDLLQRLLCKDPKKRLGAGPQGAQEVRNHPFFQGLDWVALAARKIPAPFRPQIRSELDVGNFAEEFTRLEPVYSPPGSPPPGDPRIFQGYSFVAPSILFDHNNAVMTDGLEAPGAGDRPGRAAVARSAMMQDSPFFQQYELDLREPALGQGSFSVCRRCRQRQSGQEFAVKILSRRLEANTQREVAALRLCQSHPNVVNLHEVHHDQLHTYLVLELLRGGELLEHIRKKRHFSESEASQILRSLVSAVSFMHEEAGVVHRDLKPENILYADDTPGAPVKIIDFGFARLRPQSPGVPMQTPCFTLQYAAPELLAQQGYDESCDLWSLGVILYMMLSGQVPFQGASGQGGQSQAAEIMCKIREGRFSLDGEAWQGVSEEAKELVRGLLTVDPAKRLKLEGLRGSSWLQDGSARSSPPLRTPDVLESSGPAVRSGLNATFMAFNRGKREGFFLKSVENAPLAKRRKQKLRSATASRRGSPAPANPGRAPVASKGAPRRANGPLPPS
The target is the same in test [18]. The settings on record: at 1 µM.
For test [19], the target named is Ribosomal protein S6 kinase beta-1 (Homo sapiens) (UniProt P23443). The settings on record: at 0.1 µM.
Test [20] has the same target. The note with it: at 1 µM.

Molecules are shown by their SMILES.

RAC-alpha serine/threonine-protein kinase (Homo sapiens), sequence (P31749 whole entry): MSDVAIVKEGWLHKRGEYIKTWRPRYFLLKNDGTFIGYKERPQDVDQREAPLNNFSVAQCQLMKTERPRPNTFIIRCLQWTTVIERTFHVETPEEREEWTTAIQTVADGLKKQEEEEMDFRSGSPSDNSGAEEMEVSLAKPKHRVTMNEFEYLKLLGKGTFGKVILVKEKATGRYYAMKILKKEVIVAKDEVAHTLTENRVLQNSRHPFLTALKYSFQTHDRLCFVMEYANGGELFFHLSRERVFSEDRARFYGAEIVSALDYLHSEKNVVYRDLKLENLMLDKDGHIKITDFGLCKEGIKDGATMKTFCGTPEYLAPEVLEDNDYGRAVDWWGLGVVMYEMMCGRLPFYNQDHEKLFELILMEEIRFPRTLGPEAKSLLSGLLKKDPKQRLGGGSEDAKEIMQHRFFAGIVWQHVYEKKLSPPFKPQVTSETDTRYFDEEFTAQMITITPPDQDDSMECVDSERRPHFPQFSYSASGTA
Ribosomal protein S6 kinase alpha-5 (Homo sapiens), sequence (O75582 whole entry, looked up): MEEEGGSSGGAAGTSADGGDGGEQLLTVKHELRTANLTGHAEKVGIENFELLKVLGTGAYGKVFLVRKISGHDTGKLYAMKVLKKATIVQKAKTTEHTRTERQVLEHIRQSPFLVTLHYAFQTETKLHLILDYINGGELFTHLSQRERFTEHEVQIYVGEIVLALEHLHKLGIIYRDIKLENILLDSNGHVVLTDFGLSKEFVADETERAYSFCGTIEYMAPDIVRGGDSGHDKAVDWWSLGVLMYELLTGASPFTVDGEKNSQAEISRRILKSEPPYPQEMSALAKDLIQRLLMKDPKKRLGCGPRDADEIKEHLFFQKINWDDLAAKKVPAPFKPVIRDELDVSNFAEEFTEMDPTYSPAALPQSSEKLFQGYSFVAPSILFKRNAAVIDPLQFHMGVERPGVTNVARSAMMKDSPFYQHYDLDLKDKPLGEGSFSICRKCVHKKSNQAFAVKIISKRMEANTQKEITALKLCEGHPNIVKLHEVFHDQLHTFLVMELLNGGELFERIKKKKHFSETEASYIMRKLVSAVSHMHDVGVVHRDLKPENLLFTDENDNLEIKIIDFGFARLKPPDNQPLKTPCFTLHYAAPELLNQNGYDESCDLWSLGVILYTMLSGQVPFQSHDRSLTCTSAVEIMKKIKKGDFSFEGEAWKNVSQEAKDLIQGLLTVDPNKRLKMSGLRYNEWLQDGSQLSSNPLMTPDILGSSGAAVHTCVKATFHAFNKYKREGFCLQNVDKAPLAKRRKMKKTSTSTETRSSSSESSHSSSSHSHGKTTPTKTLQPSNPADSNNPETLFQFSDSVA
G protein-coupled receptor kinase 6 (Homo sapiens), sequence (P43250 whole entry, looked up): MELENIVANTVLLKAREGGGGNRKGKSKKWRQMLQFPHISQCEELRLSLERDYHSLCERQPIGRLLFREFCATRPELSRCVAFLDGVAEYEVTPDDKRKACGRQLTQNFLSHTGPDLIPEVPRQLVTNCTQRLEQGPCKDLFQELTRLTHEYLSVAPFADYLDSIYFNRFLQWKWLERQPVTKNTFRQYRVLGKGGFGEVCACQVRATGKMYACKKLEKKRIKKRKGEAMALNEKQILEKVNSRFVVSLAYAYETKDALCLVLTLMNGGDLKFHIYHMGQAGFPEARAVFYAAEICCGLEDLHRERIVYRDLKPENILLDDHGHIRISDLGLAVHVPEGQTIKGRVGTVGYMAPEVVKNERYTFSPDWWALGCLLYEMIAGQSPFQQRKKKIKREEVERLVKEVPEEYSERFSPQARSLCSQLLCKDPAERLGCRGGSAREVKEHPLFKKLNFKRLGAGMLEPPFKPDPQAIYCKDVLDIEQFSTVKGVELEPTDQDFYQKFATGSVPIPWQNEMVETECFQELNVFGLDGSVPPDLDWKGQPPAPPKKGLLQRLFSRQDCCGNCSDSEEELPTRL

For the molecule `CS(=O)(=O)CCNCc1nc(-c2ccc3ncnc(Nc4ccc(OCc5cccc(C(F)(F)F)c5)cc4)c3c2)cs1`, the inhibition is 0.2% in test [1]; -0.66% in test [2]; -0.39% in test [3]; 0.39% in test [4]; 0.84% in test [5]; 1.91% in test [6]. Moreover, the inhibition in [7] is 0.43%; in test [8], 0.06%; in [9], 3.85%; in [10], -1.01%; in test [11], 4.26%; in test [12], 2.95%. The inhibition was -0.6% in test [13]; 0.82% in test [14]; 0.64% in [15]; 1.57% in test [16]; 1.54% in [17]; 2.66% in test [18]. Moreover, the inhibition was 1.22% in test [19] and 1.83% in test [20].

Regarding `COc1cc(Nc2nccc(-c3cnn4ncccc34)n2)cc(OC)c1`, the inhibition in test [1] stood at 0.23%; in [2], 0.24%; in [3] it was 0.16%; in [4], 0.1%; in test [5] it was 0.27%; in test [6], 1.18%. Also, the inhibition in test [7] was 0.91%; in [8], -0.01%; in [9], 6.32%; in [10], 9.43%; in test [11] it was 0.39%; in [12] it was 3.14%. For the same molecule, the inhibition amounted to 1.06% in test [13]; 3.3% in test [14]; 1.61% in [15]; 7.26% in test [16]; 2.85% in test [17]; 15.7% in test [18]. Also, the inhibition in test [19] was found to be 1.87%; in test [20] it was 6.59%.

Take `Nc1nccc(-c2c(-c3ccc(F)cc3)nn3cc(C(F)(F)F)ccc23)n1`: the inhibition in test [1] is 0.02%; in test [2] it was -0.66%; in test [3], -0.52%; in [4], 0.01%; in [5], 0.2%; in test [6], -5.93%. Besides, the inhibition in test [7] is -1.46%; in [8], -0.24%; in [9], 3.74%; in test [10], 4.14%; in [11], -3.46%; in test [12], -4.53%. Moreover, the inhibition is -0.89% in [13]; -2.82% in test [14]; -0.99% in test [15]; -2.88% in [16]; 1.24% in [17]; -1.94% in test [18]. Further, the inhibition in [19] is -0.77%; in test [20], -3%.

Consider `Nc1nccc(-c2c(-c3ccc(F)cc3)ncn2CCCN2CCOCC2)n1`, for which the inhibition in test [1] was determined as 1.68%; in [2], 1.55%; in test [3], 2.52%; in test [4], 0.79%; in test [5], 1.64%; in [6], 3.69%. The inhibition in [7] was 4.54%; in test [8] it was 5.62%; in test [9], 2.89%; in test [10] it was 8.32%; in test [11], 0.42%; in test [12], 1.54%. The inhibition in test [13] is 0.49%; in test [14], 1.1%; in [15], 6.47%; in test [16] it was 6.81%; in test [17] it was 4.22%; in test [18], 3.46%. Moreover, the inhibition is 1.35% in [19] and 1.45% in [20].

`N#Cc1c(NC(=O)c2ccccc2F)sc2c1CCCC2`: the inhibition in test [1] is -0.97%; in test [2] it was -1.21%; in test [3] it was -1.71%; in test [4], -1.01%; in test [5] it was -1.05%; in test [6], -0.44%. Also, the inhibition in test [7] was 1.29%; in test [8], 2.2%; in test [9] it was 2.28%; in test [10], -1.97%; in [11], 1.07%; in test [12], -1.26%. Also, the inhibition in [13] was 0.23%; in test [14] it was -0.14%; in [15], -2.83%; in test [16], -2.33%; in test [17] it was -1.11%; in test [18] it was -0.35%. For the same molecule, the values for the inhibition in test [19] and in [20] were -0.91% and -0.98%, respectively.

In the case of `CCS(=O)(=O)c1ccc(OC)c(Nc2nccc(N(C)c3ccc4c(C)n[nH]c4c3)n2)c1`, the inhibition in [1] is 1.44%; in [2], 1.19%; in test [3], 1.01%; in [4] it was 2.53%; in test [5], 0.55%; in test [6], 2.78%. Moreover, the inhibition was -0.58% in test [7]; 1.67% in test [8]; 9.6% in test [9]; 1.83% in test [10]; -4.24% in test [11]; -2.48% in [12]. Moreover, the inhibition in test [13] stood at 0.97%; in test [14] it was 0.83%; in test [15] it was 4.1%; in test [16], 1.28%; in [17], 2.02%; in test [18], 0.35%. The inhibition in [19] was found to be 0.02%; in test [20] it was 1.3%.

These data come from ChEMBL document CHEMBL1961873, “Compounds: GSK PKIS; Assays: Nanosyn kinase panel” (2012).
